# In the supplement of paper PMC8253809:
# “And” between values parts separate entries of the source, which are not always exact repeats. Equal entries are not always repeated.
# What was measured:
# Assay in all cases: growth inhibition (% activity, log2 RLU normalised to DMSO / staurosporine); higher = more growth inhibition
# Details in all cases: 33 µM
# DIPGX29 = test system: DIPGX29 (H3.3 K27M diffuse intrinsic pontine glioma line)
# In short: (§1)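 The growth-inhibition value is the median over replicates. pHGG cell lines and H9-derived neural stem cells on Geltrex-coated 384-well plates received approved drugs by pin tool at a single final concentration of about 33 μM, in triplicate, for 7 days at 37 °C, 5% CO2. CellTiter-Glo luminescence was log2-transformed and normalised per plate to % activity between solvent and positive control wells.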
# DIPGX37 = test system: DIPGX37 (H3.3 K27M diffuse intrinsic pontine glioma line)
# In short: as §1
# DIPGX7 = test system: DIPGX7 (H3.3 K27M diffuse intrinsic pontine glioma line)
# In short: as §1
# DIPGX9 = test system: DIPGX9 (diffuse intrinsic pontine glioma line)
# In short: as §1
# HGGX39 = test system: HGGX39 (paediatric high-grade glioma line)
# In short: as §1
# HGGX6 = test system: HGGX6 (H3.3 G34R paediatric high-grade glioma line)
# In short: as §1
# HNSC = test system: HNSC
# In short: as §1
# SUDIPGIV = test system: SUDIPGIV (diffuse intrinsic pontine glioma line)
# In short: as §1
# SUDIPGVI = test system: SUDIPGVI (diffuse intrinsic pontine glioma line)
# In short: as §1
# SUDIPGXIII = test system: SUDIPGXIII (diffuse intrinsic pontine glioma line)
# In short: as §1
SMILES,growth inhibition (DIPGX29),growth inhibition (DIPGX37),growth inhibition (DIPGX7),growth inhibition (DIPGX9),growth inhibition (HGGX39),growth inhibition (HGGX6),growth inhibition (HNSC),growth inhibition (SUDIPGIV),growth inhibition (SUDIPGVI),growth inhibition (SUDIPGXIII)
Cc1cccc(Cc2c[nH]cn2)c1C,1.63%,3.84%,4.17%,3.18%,5.48%,2.59%,4.93%,6.05%,6.15%,0.33%
CCCN1C[C@H](CSC)C[C@@H]2c3cccc4[nH]cc(c34)C[C@H]21,-0.00648%,-1.76%,-0.373%,-0.427%,1.29%,2.2%,-2.99%,0.236%,0.348%,-3.14%
CCOC(=O)c1cncn1[C@H](C)c1ccccc1,1.12%,2.21%,2.54%,2.62%,1.86%,2.36%,3.19%,-0.15%,2.48%,0.0732%
O=C(O[C@H]1C[C@H]2CC[C@@H](C1)[N+]21CCCC1)C(O)(c1ccccc1)c1ccccc1,-4.33%,-1.91%,-0.848%,-3.62%,-4.77%,-4.81%,20.6%,-1.98%,-6.45%,-0.149%
Cc1cc(O)ccc1Cl,-0.668%,0.714%,0.716%,-0.222%,0.78%,0.216%,-2.46%,-0.746%,0.283%,0.848%
CC(=O)Nc1cc([As](=O)(O)O)ccc1O,-0.747%,1.33%,-1.33%,-0.567%,0.328%,0.00658%,-0.382%,-1.04%,0.903%,1.03%
c1ccc2c(c1)sc1ccccc12,-2.47%,-0.0217%,-2.61%,-1.01%,-2.68%,-1.23%,-4.08%,-1.98%,-1.87%,1.54%
CN(C)[C@@H]1C(=O)C(C(N)=O)=C(O)[C@@]2(O)C(=O)C3=C(O)c4c(O)ccc(Cl)c4[C@@](C)(O)[C@H]3C[C@@H]12,3.18%,4.29%,3.71%,3.16%,4.59%,3.5%,2.92%,2.12%,3.1%,-1.15%
CN1C2CC(O)CC1C1OC12 (centres undefined),-2.42%,-0.452%,-1.33%,0.803%,-1.67%,-0.472%,-2.89%,-1.37%,-0.226%,–
CN1c2ccccc2C(NCCCCCCC(=O)O)c2ccc(Cl)cc2S1(=O)=O (centres undefined),-1.12%,-3.13%,-0.607%,0.503%,-0.419%,0.961%,-2.51%,-2.29%,-1.84%,0.605%
CCC1(C)CC(=O)NC(=O)C1,-3.05%,-2.24%,4.09%,-2.78%,-4.36%,-4.73%,7%,-2.82%,-6.09%,-0.846%
O=P1(NCCCl)OCCCN1CCCl (centres undefined),-2.21%,-0.766%,5.61%,0.389%,3.87%,-0.383%,-5.21%,-2.15%,-7.65%,-1.43%
O=C1CC[C@@]2(O)[C@H]3Cc4ccc(O)c5c4[C@@]2(CCN3CC2CC2)[C@H]1O5,1.67%,1.95%,2.36%,2.58%,3.26%,2.55%,3.56%,1.52%,3.67%,-0.861%
O=S(=O)(F)Cc1ccccc1,0.493%,-0.634%,-0.837%,-0.877%,-0.194%,-1.52%,-0.438%,-0.0165%,1.21%,0.305%
NCC1(CC(=O)O)CCCCC1,2.13% and 0.326%,4.84% and 0.615%,3.15% and 1.16%,-0.041% and -0.903%,2.36% and -1.3%,2.04% and -2.75%,2.28% and -0.457%,1.22% and -1.85%,2.85% and -1.96%,-1.15% and -0.111%
C[N+]1(C)[C@@H]2C[C@@H](OC(=O)[C@H](CO)c3ccccc3)C[C@H]1[C@@H]1O[C@@H]12,-0.834%,1.29%,0.707%,0.849%,2.27%,2.07%,-1.37%,-0.286%,0.639%,0.798%
COc1ccc(C(CN(C)C)C2(O)CCCCC2)cc1 (centres undefined),1.29%,1.34%,1.7%,0.288%,0.682%,-0.233%,1.61%,0.0945%,-1.13%,-0.0836%
COC(=O)C1=CCCN(C)C1,2.02%,4.11%,0.892%,1.35%,1.54%,1.61%,1.06%,0.353%,3.57%,1.1%
CCC1(c2ccc(N)cc2)CCC(=O)NC1=O (centres undefined),-0.867%,0.792%,0.848%,0.885%,1.68%,2.54%,-1.67%,-1.8%,0.634%,-0.67%
